# Laboratory results published in the antibiotic and cytotoxicity screens of Wong et al. (2023).
# The whole screen tested about 39,000 compounds, of which about 1,500 (3.8%) were called active. Many of the other results were omitted from the sample, so actives are more common in it than they were.
# Test system: HSkMC (human skeletal muscle cells)
# Assay: cytotoxicity call (relative viability < 0.9)
# Conditions: 10 µM
row,SMILES,cytotoxicity call
1,C[C@H]1CN([C@@H](C)CO)C(=O)c2cc(NS(=O)(=O)c3cn(C)cn3)ccc2O[C@@H]1CN(C)C(=O)Nc1ccccc1,inactive
2,O=C(C[C@H]1C[C@@H]2c3cc(NC(=O)c4cccnc4)ccc3O[C@@H]2[C@H](CO)O1)NCc1cc(F)ccc1F,inactive
3,COc1ccc(S(=O)(=O)N(C)C[C@@H]2Oc3ccc(NC(=O)Cn4cnnn4)cc3C(=O)N([C@@H](C)CO)C[C@H]2C)cc1,inactive
4,C[C@@H]1CN([C@@H](C)CO)C(=O)c2cc(NC(=O)Nc3cccc4ccccc34)ccc2O[C@@H](C)CCCCO[C@H]1CN(C)CC1CCCCC1,active
5,O=C(C[C@H]1C[C@@H]2c3cc(NC(=O)NC4CCCC4)ccc3O[C@@H]2[C@@H](CO)O1)NCc1ccc(-c2ccccc2)cc1,active
6,CC1CCC2(OC1)OC1CC3C4CCC5CC(O)CCC5(C)C4CC(=O)C3(C)C1C2C (stereo not given),inactive
7,C[C@@H]1CN([C@@H](C)CO)C(=O)Cc2cc(NC(=O)Cn3cnnn3)ccc2O[C@H]1CN(C)S(=O)(=O)c1cn(C)cn1,inactive
8,CSCC[C@H](NC(=O)[C@H](Cc1ccc(OS(=O)(=O)O)cc1)NC(=O)[C@@H](N)CC(=O)O)C(=O)NCC(=O)N[C@@H](Cc1c[nH]c2ccccc12)C(=O)N[C@@H](CCSC)C(=O)N[C@@H](CC(=O)O)C(=O)N[C@@H](Cc1ccccc1)C(N)=O,active
9,COc1ccc(S(=O)(=O)Nc2ccc3c(c2)C(=O)N([C@H](C)CO)C[C@H](C)[C@H](CN(C)Cc2ccc(Oc4ccccc4)cc2)O3)cc1,inactive
10,C[C@H](CO)N1C[C@H](C)[C@H](CN(C)S(C)(=O)=O)Oc2ccc(NC(=O)Nc3ccc4c(c3)OCO4)cc2CC1=O,inactive
11,C[C@H](CO)N1C[C@H](C)[C@@H](CN(C)Cc2ccccc2)Oc2c(NC(=O)Nc3ccc(C(F)(F)F)cc3)cccc2C1=O,inactive
12,CSc1nc(=O)c(C)n[nH]1,inactive
13,C[C@@H]1CCCCO[C@@H](CN(C)Cc2ccc(C(F)(F)F)cc2)[C@H](C)CN([C@@H](C)CO)C(=O)c2cc(NC(=O)Nc3ccccc3)ccc2O1,inactive
14,CO[C@@H]1CN(C)C(=O)c2cc(NS(=O)(=O)CC(F)(F)F)ccc2OC[C@H](C)N(C(=O)NC(C)C)C[C@H]1C,inactive
15,Cc1ccc(S(=O)(=O)Nc2ccc3c(c2)CC(=O)N([C@H](C)CO)C[C@@H](C)[C@@H](CN(C)Cc2ccncc2)O3)cc1,inactive
16,CCCCC(=O)c1ccc(O)cc1,inactive
17,COc1cccc(S(=O)(=O)Nc2ccc3c(c2)[C@H]2C[C@@H](CC(=O)NCCc4ccccc4)O[C@H](CO)[C@H]2O3)c1,active
18,C[C@@H]1CC[C@@]2(OC1)O[C@H]1C[C@H]3[C@H]4C[C@@H](O)[C@H]5C[C@@H](O[C@@H]6O[C@H](CO)[C@H](O[C@@H]7O[C@H](CO)[C@@H](O)[C@H](O[C@@H]8OC[C@@H](O)[C@H](O)[C@H]8O)[C@H]7O[C@@H]7O[C@H](CO)[C@@H](O)[C@H](O)[C@H]7O)[C@H](O)[C@H]6O)[C@H](O)C[C@]5(C)[C@@H]4CC[C@]3(C)[C@H]1[C@@H]2C,inactive
19,Cc1ccc(S(=O)(=O)Nc2ccc3c(c2)C(=O)N([C@@H](C)CO)C[C@H](C)[C@H](CN(C)C(=O)Nc2ccccc2)OCCCC[C@H](C)O3)cc1,inactive
20,COc1ccc([Si](C)(C)[C@H]2[C@H](CCn3cc(CCO)nn3)O[C@@]3(C(=O)N(Cc4cccc(N5C(=O)c6cccc7cccc5c67)c4)c4ccccc43)[C@@H]2C)cc1,inactive

row,SMILES,cytotoxicity call
1,CC(=N)NCc1cccc(CN)c1,inactive
2,C[C@H](CO)N1C[C@H](C)[C@@H](CN(C)C(=O)Nc2ccc(C(F)(F)F)cc2)OCc2cn(nn2)CCCC1=O,inactive
3,C[C@@H]1CN([C@H](C)CO)C(=O)CCCn2nncc2CO[C@H]1CN(C)Cc1cccc2c1OCCCO2,inactive
4,O=C(C[C@H]1C[C@H]2c3cc(NC(=O)C4CCOCC4)ccc3O[C@H]2[C@H](CO)O1)NCc1ccc2c(c1)OCO2,inactive
5,C[C@@H]1CN([C@@H](C)CO)C(=O)Cc2cc(NS(=O)(=O)c3ccccc3)ccc2O[C@H]1CN(C)Cc1ccc(-c2ccccc2)cc1,inactive
6,Cc1ccc(S(=O)(=O)N(C)C[C@@H]2Oc3ccc(NC(=O)Nc4ccc(C(F)(F)F)cc4)cc3CC(=O)N([C@@H](C)CO)C[C@@H]2C)cc1,active
7,N[C@@H](CC(=O)Nc1ccc(Cl)cc1)C(=O)O,inactive
8,COc1ccc(CN(C)C[C@H]2OCCCC[C@@H](C)Oc3ccc(NC(=O)Nc4ccccc4)cc3C(=O)N([C@H](C)CO)C[C@H]2C)cc1,active
9,C[C@@H]1CN([C@H](C)CO)C(=O)Cc2cc(NC(=O)CCCCCC(=O)Nc3ccccc3N)ccc2O[C@@H]1CN(C)C(=O)Nc1ccc(F)cc1,inactive
10,C[C@@H]1CN([C@H](C)CO)C(=O)c2cc(NS(=O)(=O)c3ccc(Cl)cc3)ccc2O[C@@H](C)CCCCO[C@@H]1CN(C)Cc1ccc(C(=O)O)cc1,inactive
11,Cc1cccc(CN(C)C[C@@H]2Oc3ncc(-c4cccc(C(F)(F)F)c4)cc3C(=O)N([C@H](C)CO)C[C@@H]2C)c1,inactive
12,CN(C)CCc1cc(Br)c(OCCCNC(=O)/C=C/c2cc(Br)c(OCCN3CCCC3)c(Br)c2)c(Br)c1,active
13,Nc1cc(Cl)ncn1,inactive
14,Cc1noc(C)c1NC(=O)Nc1ccc2c(c1)C(=O)N([C@@H](C)CO)C[C@H](C)[C@@H](CN(C)Cc1ccncc1)OCCCC[C@@H](C)O2,inactive
15,C[C@@H]1CN([C@H](C)CO)C(=O)c2cccc(NC(=O)c3cnccn3)c2O[C@@H]1CN(C)CC1CCCCC1,inactive
16,C[C@@H]1CN([C@H](C)CO)S(=O)(=O)c2ccc(-c3cccnc3)cc2O[C@H]1CN(C)C(=O)c1cccc(F)c1,inactive
17,O=C(O[C@@H]1O[C@@H]2COC(=O)c3cc(Oc4c(C(=O)O)cc(O)c(O)c4O)c(O)c(O)c3-c3c(cc(O)c(O)c3O)C(=O)O[C@H]2[C@H](OC(=O)c2cc(O)c(O)c(O)c2)[C@H]1OC(=O)c1cc(O)c(O)c(O)c1)c1cc(O)c(O)c(O)c1,inactive
18,C[C@@H]1CN([C@H](C)CO)C(=O)Cc2cc(NS(=O)(=O)c3ccc(F)cc3)ccc2O[C@H]1CN(C)Cc1ccc(-c2ccccc2)cc1,active
19,CN1CCC(=C2c3ccccc3Sc3ccccc32)CC1.O=C(O)C=CC(=O)O,inactive
20,Cc1ccccc1-c1ccc2c(c1)O[C@@H](CN(C)C(=O)Nc1ccc(C(F)(F)F)cc1)[C@H](C)CN([C@H](C)CO)S2(=O)=O,inactive
